± gives the standard deviation of the averaged measurements. Over roughly 25,000 sequences, “ln(normalized median fluorescence intensity)” has its median near 7.9; the highest 2% begin near 11. What follows is part of a selection rich in the highest values, with near analogues and random picks from the rest.
Each sequence was assayed on PfAP2-I AP2 domain 3 (GST-tagged) (assay: gcPBM binding intensity (ln(normalized median fluorescence intensity)); higher = stronger DNA binding).
How it was run: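 Binding of GST-tagged P. falciparum DNA-binding domains, expressed in E. coli and used at about 25 μg on average, was carried out for 1 h in 1× PBS containing 1% milk, 0.2 mg/ml BSA, 0.5% salmon testes DNA and 0.03% Triton X-100. The target was an Agilent 4 × 180k array of primer-extended double-stranded 36-bp intergenic genomic probes plus negative controls, read with Alexa488 anti-GST antibody at 488 nm. Binding intensity is the highest Masliner-normalised natural-log median intensity across replicate spots of either probe orientation.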

Row | Sequence | gcPBM binding intensity (ln)
1 | AAAAAGAATATAAGTAGTACAGTGCATATAATAATT [XGTACX_site617] | 10.3 ± 0.37
2 | TTACTTAATAGACACACACACAAAAAAAAAAAAAAA [CACACA_site6572] | 8.12 ± 0.49
3 | TATGTATATATTTACGCATGCTACTCTATTTTGAGA [TGCATGCA_site990] | 7.64 ± 0.48
4 | TTTTGATTAAGTGAATTTTTTTATTTATATAAATAT [TGCATGCA_negctrl_site479] | 7.54 ± 0.56
5 | ACGGAAAAAGAAAAGGTGCATATGGACACAATATAT | 10.85 ± 0.099
6 | TTTTCTATTTAATTGGTGCACTGATATATACACATA [GTGCAC_site9533] | 11.3 ± 0.54
7 | ATAAGATAGGCATATACACACATTTATTTACAGATA [CACACA_site5754] | 7.71 ± 0.67
8 | GGTGCACCCATATACACACACAAATACAATGATAAA [CACACA_site1132] | 9.99 ± 0.56
9 | ATATATATATAGTGCACACTTAAGAATATAAAGAGG [CACACA_site1151] | 11.5 ± 0.3
10 | TTCAATAGGTATAATTGTACTTAATAATATATTGTT [XGTACX_site8363] | 7.53 ± 0.42
11 | TTTTATTTTTTTAAATGTACACATATTAATGTAAGG [XGTACX_site319] | 7.92 ± 0.3
12 | AAATATTCATAGTATACACACATTTATTTATAACCA [CACACA_site6502] | 7.88 ± 0.52
13 | AAGAAATTTATTTATTGTACAATATATAATTTGTTT [XGTACX_site2478] | 7.59 ± 0.38
14 | TATAAATCTATAAATGCACACAAGGGAAGAAAAACG [CACACA_site2965] | 9.46 ± 0.26
15 | TATATAGAAAACAAGGCATGCAAATAACAAATTGTG [TGCATGCA_site473] | 8.32 ± 0.91
16 | TTTTGTAAAAAGAAAAATTAGAATATATCGTATATA [XGTACX_negctrl_site617] | 7.19 ± 0.45
17 | TATGTATAAATATATGCACACATATATATATTTATA [CACACA_site9150] | 8.85 ± 0.26
18 | TATAAAAATAAGCACACACACAAATATATATTTATT [CACACA_site922] | 8.12 ± 0.25
19 | TTTTCATTCTTTTCCTTTGATTTACAATAGTATATT [GTGCAC_negctrl_site687] | 7.72 ± 0.79
20 | GTATTATTATTTTATGCATGTACATTGAATTATATT [TGCATGCA_site34] | 8.26 ± 0.44
21 | AAAATATAATATAATGCACACATAAAAAAAAAAAAA [CACACA_site7989] | 11.1 ± 0.49
22 | TAAAAATTCAATTGCACACGCACATATTTTAATAAG [CACACA_site2014] | 8.8 ± 0.057
23 | ACATACATATGTAAATGTACAAAATATCCATAGATT [XGTACX_site2782] | 7.54 ± 0.77
24 | TATAAATATTTATGTACACACATATACATGTTGAAT [CACACA_site5684] | 7.95 ± 0.43
25 | TCCATATGCAAACTGGTGCACAAGTAGCTTTTATAT | 11.15 ± 0.028
26 | ACAATATGCAAAAAGTGTACACATTCATTTATATAA [XGTACX_site1061] | 8.34 ± 0.32
27 | TATATATGCATATACATACACACATAACACATACGT [CACACA_site3833] | 8.24 ± 0.39
28 | TACCTTTTTTATGTTGCACACTGGGATGTTTTCTAA [CACACA_site1653] | 9.51 ± 0.15
29 | AACTAATAGTATATTACATGCAAAAGTAAAAGTAAA [TGCATGCA_site411] | 8.02 ± 0.78
30 | AAAATTTAATATAATGCACACATAAAAAAAAATTCA [CACACA_site8640] | 10.9 ± 0.92
